# Source: PubChem BioAssay
# Calls of active or inactive are those of the source.
# Experiments:
# [1] = system: PRMT1 (protein arginine N-methyltransferase 1); assay: small molecules binding arginine methyltransferase PRMT1 – biochemical, small-molecule microarray, 635 nm fluorescence, primary screen (AID 1088); settings: higher = more signal;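 also: binding of Prmt1 protein to compounds spotted on small-molecule microarray slides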
# [2] = growth effects on S. cerevisiae YJM789 – YJM789 clinical isolate, OD600, 24 h, basal, primary screen (AID 1089); settings: higher = more signal, called active from +8 up or from −8 down;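 also: growth of clinical yeast isolate S. cerevisiae YJM 789 seeded 1000 cells per well; test concentration not given here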
# [3] = S. pombe growth modifiers, basal conditions – strain 972, OD600, 24 h, no modulator, primary screen (AID 1090);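 also: basal condition with compound alone and no growth modifier present; test concentration not given here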; settings: S. pombe 972 growth, higher = more signal, called active from +8 up or from −8 down
# [4] = budding yeast growth modifiers under rapamycin – strain BY4716, OD600, 96 h, primary screen (AID 1091); also: test concentration not given here; settings: S. cerevisiae BY4716 + rapamycin, higher = more signal, called active from +8 up or from −8 down
# [5] = biological target: Torsin-1A-interacting protein 2 (Homo sapiens) (UniProt Q8NFQ8); assay: small molecules binding lysate-expressed LULL1 – cell lysate, human LULL1 lysate, 635/667 nm fluorescence, primary screen (AID 1092); settings: small-molecule microarray, hLULL1 lysate binding, 635 nm fluorescence; higher = more signal;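 also: probe is lysate of COS7 cells overexpressing human LULL1; score merges per-feature 667 nm fluorescence with signal-to-noise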
# [6] = optical density change of DRC41 E. coli – strain DRC41, OD650, 24 h, E. coli filamentation project, primary screen (AID 1093);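 also: MC1000 strain lacking acrAB efflux and sulA so SOS filamentation is blocked; test concentration not given here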; settings: E. coli DRC41 growth, higher = more signal, called active from +8 up or from −8 down
# [7] = probe aLefty2 binding to arrayed compounds – biochemical, biotinylated probe, 635/667 nm fluorescence, primary screen (AID 1094); settings: small-molecule microarray, higher = more signal;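 also: score merges spot fluorescence near 667 nm with spot signal-to-noise ratio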
# [8] = system: Noggin (protein binding on small-molecule microarray); assay: small molecules binding Noggin protein – biochemical, 635/667 nm fluorescence, primary screen (AID 1095); settings: 635 nm fluorescence, higher = more signal;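 also: score merges 667 nm feature fluorescence with signal to noise over triplicate slides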
# [9] = biological target: Neurogenic locus notch homolog protein 3 (Homo sapiens) (UniProt Q9UM47); assay: small molecules binding NOTCH3 protein – biochemical, 635/667 nm fluorescence, primary screen (AID 1096); settings: small-molecule microarray, 635 nm fluorescence, higher = more signal
# [10] = probe aEGFR binding to arrayed compounds – biochemical, biotinylated probe, 635/667 nm fluorescence, primary screen (AID 1097); settings: small-molecule microarray, higher = more signal;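 also: probe is a biotinylated anti-EGFR antibody binding compounds printed on slides; score combines fluorescence near 667 nm and signal to noise of each spot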
# Chain of Neurogenic locus notch homolog protein 3 (Homo sapiens) (Q9UM47 whole entry, looked up): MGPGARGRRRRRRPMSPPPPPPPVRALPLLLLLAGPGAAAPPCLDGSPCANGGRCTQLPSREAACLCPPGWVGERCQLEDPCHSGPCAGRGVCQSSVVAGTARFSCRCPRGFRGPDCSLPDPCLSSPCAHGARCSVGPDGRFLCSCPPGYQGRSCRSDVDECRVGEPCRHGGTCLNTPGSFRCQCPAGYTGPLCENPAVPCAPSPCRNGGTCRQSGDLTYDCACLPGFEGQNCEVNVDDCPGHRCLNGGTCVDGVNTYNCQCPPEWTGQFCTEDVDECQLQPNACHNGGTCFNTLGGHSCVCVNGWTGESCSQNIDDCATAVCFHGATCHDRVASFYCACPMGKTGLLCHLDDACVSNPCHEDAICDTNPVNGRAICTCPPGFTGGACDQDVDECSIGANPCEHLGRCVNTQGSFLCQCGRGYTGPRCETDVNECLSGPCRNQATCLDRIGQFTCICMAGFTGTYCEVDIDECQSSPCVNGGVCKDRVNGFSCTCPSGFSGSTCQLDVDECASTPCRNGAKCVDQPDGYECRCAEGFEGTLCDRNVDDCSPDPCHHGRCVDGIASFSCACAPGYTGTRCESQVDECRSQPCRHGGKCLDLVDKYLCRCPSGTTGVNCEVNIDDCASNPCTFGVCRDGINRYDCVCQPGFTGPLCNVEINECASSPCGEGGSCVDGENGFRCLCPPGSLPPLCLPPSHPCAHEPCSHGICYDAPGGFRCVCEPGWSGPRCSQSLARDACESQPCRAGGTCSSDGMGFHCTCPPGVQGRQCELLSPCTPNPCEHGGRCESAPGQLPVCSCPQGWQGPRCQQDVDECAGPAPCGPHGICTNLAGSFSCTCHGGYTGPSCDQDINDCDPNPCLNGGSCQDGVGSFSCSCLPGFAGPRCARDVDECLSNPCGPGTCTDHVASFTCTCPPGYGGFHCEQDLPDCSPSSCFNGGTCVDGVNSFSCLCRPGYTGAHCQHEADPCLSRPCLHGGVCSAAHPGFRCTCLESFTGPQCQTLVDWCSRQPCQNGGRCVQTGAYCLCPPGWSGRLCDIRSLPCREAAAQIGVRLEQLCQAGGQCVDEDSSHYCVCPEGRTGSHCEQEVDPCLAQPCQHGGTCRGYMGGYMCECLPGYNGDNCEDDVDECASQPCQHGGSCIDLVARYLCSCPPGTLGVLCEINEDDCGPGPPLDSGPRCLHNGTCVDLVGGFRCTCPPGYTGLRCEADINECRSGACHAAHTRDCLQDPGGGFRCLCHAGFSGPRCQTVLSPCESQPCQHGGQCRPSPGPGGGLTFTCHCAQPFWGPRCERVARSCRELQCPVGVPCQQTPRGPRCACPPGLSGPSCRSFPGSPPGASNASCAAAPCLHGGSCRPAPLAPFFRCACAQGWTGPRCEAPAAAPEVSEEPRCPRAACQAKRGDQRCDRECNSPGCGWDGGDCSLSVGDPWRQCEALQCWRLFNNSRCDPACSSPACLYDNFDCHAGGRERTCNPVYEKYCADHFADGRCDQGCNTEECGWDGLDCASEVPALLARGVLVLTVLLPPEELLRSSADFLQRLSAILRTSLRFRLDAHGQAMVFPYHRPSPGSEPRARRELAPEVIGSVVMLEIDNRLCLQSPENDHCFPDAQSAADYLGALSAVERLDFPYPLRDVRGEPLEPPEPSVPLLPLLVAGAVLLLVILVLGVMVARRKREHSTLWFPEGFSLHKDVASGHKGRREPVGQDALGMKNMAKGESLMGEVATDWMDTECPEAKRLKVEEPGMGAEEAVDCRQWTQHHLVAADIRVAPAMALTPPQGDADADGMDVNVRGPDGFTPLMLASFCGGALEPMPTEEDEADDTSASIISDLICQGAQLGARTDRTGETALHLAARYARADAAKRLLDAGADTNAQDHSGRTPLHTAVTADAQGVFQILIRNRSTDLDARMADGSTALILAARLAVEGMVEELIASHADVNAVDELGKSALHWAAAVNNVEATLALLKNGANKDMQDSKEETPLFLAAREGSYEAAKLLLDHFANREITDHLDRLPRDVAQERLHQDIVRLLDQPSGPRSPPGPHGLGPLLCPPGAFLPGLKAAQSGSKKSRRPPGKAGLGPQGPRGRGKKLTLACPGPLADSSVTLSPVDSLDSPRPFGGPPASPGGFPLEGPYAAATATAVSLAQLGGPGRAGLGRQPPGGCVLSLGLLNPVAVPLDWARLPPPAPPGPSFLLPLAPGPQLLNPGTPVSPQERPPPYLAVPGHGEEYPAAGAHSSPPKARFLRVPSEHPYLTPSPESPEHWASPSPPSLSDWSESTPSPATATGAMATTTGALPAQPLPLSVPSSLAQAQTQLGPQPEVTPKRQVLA
# Chain of Torsin-1A-interacting protein 2 (Homo sapiens) (Q8NFQ8 whole entry, looked up): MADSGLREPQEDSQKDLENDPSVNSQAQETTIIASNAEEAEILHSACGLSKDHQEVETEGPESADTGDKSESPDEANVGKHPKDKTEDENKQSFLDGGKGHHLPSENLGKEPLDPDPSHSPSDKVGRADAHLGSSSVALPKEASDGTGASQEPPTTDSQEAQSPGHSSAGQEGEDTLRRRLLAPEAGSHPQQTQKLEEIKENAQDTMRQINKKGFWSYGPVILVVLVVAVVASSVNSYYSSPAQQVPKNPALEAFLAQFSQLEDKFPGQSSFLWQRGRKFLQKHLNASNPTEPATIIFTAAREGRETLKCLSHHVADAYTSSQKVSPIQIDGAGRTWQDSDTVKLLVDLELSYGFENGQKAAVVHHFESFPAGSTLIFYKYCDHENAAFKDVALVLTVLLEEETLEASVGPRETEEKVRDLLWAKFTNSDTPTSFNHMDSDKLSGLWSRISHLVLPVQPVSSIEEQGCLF
smiles,measurement,setting,value
COCCOC(=O)N1C(=O)[C@@]2(c3cc(C#CCC(C(=O)OC)C(=O)OC)ccc31)[C@H](c1ccccc1OCCO)N1[C@H](c3ccccc3)[C@H](c3ccccc3)OC(=O)[C@H]1[C@@H]2C(=O)N1CCN(c2ncccn2)CC1,composite z-score,[1],1.54
same,z-score,[2],2.01 (inactive)
same,z-score,[3],2.65 (inactive)
same,z-score,[4],7.01 (inactive)
same,composite z-score,[5],3.09
same,z-score,[6],0.998 (inactive)
same,composite z-score,[7],-0.0557
same,composite z-score,[8],1.28
same,composite z-score,[9],1.08
same,composite z-score,[10],0.032
O=C1NC(=O)C2C1C=CC(C(O)c1cc(C(F)(F)F)cc(C(F)(F)F)c1)N2Nc1ccccn1 (stereo not given),composite z-score,[1],0.463
same,z-score,[2],0.307 (inactive)
same,z-score,[3],1.19 (inactive)
same,z-score,[4],-0.697 (inactive)
same,composite z-score,[5],1.21
same,z-score,[6],-1.02 (inactive)
same,composite z-score,[7],0.05
same,composite z-score,[8],0.159
same,composite z-score,[9],0.429
same,composite z-score,[10],-0.129
O=C1O[C@@H](c2ccccc2)[C@@H](c2ccccc2)N2[C@@H](c3ccccc3OCCO)[C@]3(C(=O)Nc4ccccc43)[C@@H](C(=O)Nc3nc4ccccc4s3)[C@H]12,composite z-score,[1],1.53
same,z-score,[2],1.13 (inactive)
same,z-score,[3],-0.205 (inactive)
same,z-score,[4],2.85 (inactive)
same,composite z-score,[5],3.22
same,z-score,[6],1.26 (inactive)
same,composite z-score,[7],-0.215
same,composite z-score,[8],1.53
same,composite z-score,[9],1.04
same,composite z-score,[10],0.148
CCCCCN1CC=CC23O[C@@H]4C=CCCOC(=O)C4[C@H]2C(=O)N(CCCCCO)[C@@H]3C1=O (stereo not given in full),composite z-score,[1],-0.192
same,z-score,[2],-0.286 (inactive)
same,z-score,[3],-0.772 (inactive)
same,z-score,[4],-0.255 (inactive)
same,composite z-score,[5],2.3
same,z-score,[6],0.764 (inactive)
same,composite z-score,[7],-0.0288
same,composite z-score,[8],-0.589
same,composite z-score,[9],-0.147
same,composite z-score,[10],-0.203
NC(=O)NCC#Cc1ccc2c(c1)[C@]1(C(=O)N2)[C@H](c2ccc(O)cc2)N2[C@H](c3ccccc3)[C@H](c3ccccc3)OC(=O)[C@H]2[C@@H]1C(=O)O,composite z-score,[1],-0.019
same,z-score,[2],0.801 (inactive)
same,z-score,[3],-0.0898 (inactive)
same,z-score,[4],0.607 (inactive)
same,composite z-score,[5],0.966
same,z-score,[6],-0.504 (inactive)
same,composite z-score,[7],-0.255
same,composite z-score,[8],-0.581
same,composite z-score,[9],-0.156
same,composite z-score,[10],-0.191
O=C1N(Cc2ccccc2)c2ccccc2[C@@H]2OC(c3ccc(OCCCO)cc3)=N[C@]12CCS(=O)(=O)c1ccccc1,composite z-score,[1],1.5
same,z-score,[2],0.805 (inactive)
same,z-score,[3],1.11 (inactive)
same,z-score,[4],7.05 (inactive)
same,composite z-score,[5],2.98
same,z-score,[6],0.0515 (inactive)
same,composite z-score,[7],0.169
same,composite z-score,[8],1.11
same,composite z-score,[9],0.783
same,composite z-score,[10],0.0248
COc1ccc(C#Cc2ccc3c(c2)[C@]2(C(=O)N3)[C@H](C(=O)Nc3nc4ccccc4s3)[C@H]3C(=O)O[C@H](c4ccccc4)[C@H](c4ccccc4)N3[C@@H]2c2ccc(O)cc2)cc1,composite z-score,[1],1.55
same,z-score,[2],2.2 (inactive)
same,z-score,[3],0.98 (inactive)
same,z-score,[4],0.172 (inactive)
same,composite z-score,[5],3.26
same,z-score,[6],0.943 (inactive)
same,composite z-score,[7],-0.0353
same,composite z-score,[8],1.82
same,composite z-score,[9],1.02
same,composite z-score,[10],0.398
CC(C)C(CO)N1C(=O)[C@@H]2C3C(=O)OCCC/C=C\[C@H]3OC23C=CCN(CCN2CCOCC2)C(=O)[C@@H]13 (stereo not given in full),composite z-score,[1],0.463
same,z-score,[2],0.366 (inactive)
same,z-score,[3],-0.21 (inactive)
same,z-score,[4],0.205 (inactive)
same,composite z-score,[5],-0.272
same,z-score,[6],-0.241 (inactive)
same,composite z-score,[7],-0.245
same,composite z-score,[8],0.0867
same,composite z-score,[9],0.0008
same,composite z-score,[10],-0.146
CC1CC/C=C\[C@H]2OC34C=CCN(C(C)(C)C)C(=O)[C@H]3N(CCO)C(=O)[C@@H]4C2C(=O)O1 (stereo not given in full),composite z-score,[1],1.06
same,z-score,[2],-1.33 (inactive)
same,z-score,[3],-0.905 (inactive)
same,z-score,[4],-0.471 (inactive)
same,composite z-score,[5],2.92
same,z-score,[6],1.45 (inactive)
same,composite z-score,[7],-0.0589
same,composite z-score,[8],0.112
same,composite z-score,[9],-0.916
same,composite z-score,[10],-0.312
CCOC(=O)C[C@H]1[C@H](OC(=O)c2ccccc2-c2ccccc2)[C@@H](NC(=O)CC(C)C)c2cc(OCCCO)ccc2N1C(=O)Cc1ccc(OC)cc1,composite z-score,[1],0.395
same,z-score,[2],-0.454 (inactive)
same,z-score,[3],0.109 (inactive)
same,z-score,[4],0.146 (inactive)
same,composite z-score,[5],0.472
same,z-score,[6],-0.853 (inactive)
same,composite z-score,[7],-0.103
same,composite z-score,[8],0.356
same,composite z-score,[9],-0.23
same,composite z-score,[10],-0.111
O[C@@H](Cc1ccccc1)[C@H]1C2C=CCCC=C2CN1Cc1cccc(Cl)c1 (stereo not given in full),composite z-score,[1],1.42
same,z-score,[2],-0.14 (inactive)
same,z-score,[3],-2.92 (inactive)
same,z-score,[4],-0.742 (inactive)
same,composite z-score,[5],1.17
same,z-score,[6],1.35 (inactive)
same,composite z-score,[7],-0.101
same,composite z-score,[8],0.728
same,composite z-score,[9],1.12
same,composite z-score,[10],-0.0039
CC1(C)C2C=C(C(O)C3C=CC4C(=O)NC(=O)C4N3Nc3ccc(Cl)cc3Cl)C[C@@H]1C2 (stereo not given in full),composite z-score,[1],0.804
same,z-score,[2],-7.63 (inactive)
same,z-score,[3],-6.77 (inactive)
same,z-score,[4],0.722 (inactive)
same,composite z-score,[5],1.33
same,z-score,[6],-2.98 (inactive)
same,composite z-score,[7],0.374
same,composite z-score,[8],0.178
same,composite z-score,[9],0.996
same,composite z-score,[10],0.279
NC(=O)N1C(=O)C2C(C1=O)C1C=C(c3ccc(CO)cc3)C2C(c2cccs2)N1Cc1cccc(OC(F)(F)F)c1 (stereo not given),composite z-score,[1],-0.139
same,z-score,[2],-1.7 (inactive)
same,z-score,[3],-4.45 (inactive)
same,z-score,[4],3.82 (inactive)
same,composite z-score,[5],1.01
same,z-score,[6],-0.528 (inactive)
same,composite z-score,[7],0.181
same,composite z-score,[8],-0.312
same,composite z-score,[9],-0.146
same,composite z-score,[10],0.0089
C=CCOC(=O)[C@@H]1[C@H]2C(=O)O[C@H](c3ccccc3)[C@H](c3ccccc3)N2[C@H](c2ccc(OCCOC(=O)[C@@H]3C[C@@H]4C(=O)NCC(=O)N4[C@@H]3c3ccc(O)cc3)cc2)[C@@]12C(=O)Nc1ccc(I)cc12,composite z-score,[1],1.55
same,z-score,[2],0.218 (inactive)
same,z-score,[3],0.985 (inactive)
same,z-score,[4],2.85 (inactive)
same,composite z-score,[5],2.54
same,z-score,[6],0.5 (inactive)
same,composite z-score,[7],-0.171
same,composite z-score,[8],1.58
same,composite z-score,[9],0.859
same,composite z-score,[10],-0.154
CC(=O)NCCCC[C@@H]1NC(=O)[C@@H]2C[C@H](C(=O)NCCCCCNC(=O)CS)[C@H](c3cccc(OCCO)c3)N2C1=O,composite z-score,[1],1.18
same,z-score,[2],-3.39 (inactive)
same,z-score,[3],-0.0277 (inactive)
same,z-score,[4],-2.5 (inactive)
same,composite z-score,[5],-0.0484
same,z-score,[6],1.16 (inactive)
same,composite z-score,[7],-0.141
same,composite z-score,[8],1.55
same,composite z-score,[9],0.486
same,composite z-score,[10],-0.0808
C=C(CCCC)/C(=C/C[C@H](OC(C)=O)c1ccccc1OCCO)c1cc(C(=O)OC)ccc1OC,composite z-score,[1],-0.0836
same,z-score,[2],0.556 (inactive)
same,z-score,[3],-0.886 (inactive)
same,z-score,[4],-0.24 (inactive)
same,composite z-score,[5],0.405
same,z-score,[6],1.18 (inactive)
same,composite z-score,[7],-0.171
same,composite z-score,[8],-0.035
same,composite z-score,[9],0.212
same,composite z-score,[10],-0.126
CCOC(=O)C[C@H]1[C@H](OC(=O)c2ccc(C(=O)c3ccccc3)cc2)[C@@H](NC(=O)c2ccc3ccccc3c2)c2cc(OCCCO)ccc2N1C(=O)Cc1ccc(OC)cc1,composite z-score,[1],0.789
same,z-score,[2],-0.0229 (inactive)
same,z-score,[3],0.713 (inactive)
same,z-score,[4],0.118 (inactive)
same,composite z-score,[5],1.43
same,z-score,[6],0.458 (inactive)
same,composite z-score,[7],0.0633
same,composite z-score,[8],0.0199
same,composite z-score,[9],0.479
same,composite z-score,[10],-0.0688
CC(C)N1C(=O)c2ccccc2[C@](C)(C(=O)NCCN2CCOCC2)[C@@H]1c1ccc(CO)cc1,composite z-score,[1],1.2
same,z-score,[2],0.608 (inactive)
same,z-score,[3],0.516 (inactive)
same,z-score,[4],0.511 (inactive)
same,composite z-score,[5],2.37
same,z-score,[6],-0.487 (inactive)
same,composite z-score,[7],0.0971
same,composite z-score,[8],0.495
same,composite z-score,[9],0.1
same,composite z-score,[10],-0.0152
O=C1C[C@@](C(=O)NCC(F)(F)F)(c2ccc([N+](=O)[O-])cc2)[C@@H](c2ccc(CO)cc2I)N1C1CCCCC1,composite z-score,[1],1.55
same,z-score,[2],-0.732 (inactive)
same,z-score,[3],0.294 (inactive)
same,z-score,[4],1.16 (inactive)
same,composite z-score,[5],2.52
same,z-score,[6],-0.426 (inactive)
same,composite z-score,[7],0.0524
same,composite z-score,[8],0.572
same,composite z-score,[9],1.09
same,composite z-score,[10],0.0721
CCOC(=O)C[C@H]1[C@H](OC(=O)c2cc3ccccc3oc2=O)[C@@H](NC(=O)c2ccccc2)c2cc(OCCCO)ccc2N1C(=O)c1ccc2ccccc2n1,composite z-score,[1],0.258
same,z-score,[2],0.157 (inactive)
same,z-score,[3],-0.12 (inactive)
same,z-score,[4],0.0284 (inactive)
same,composite z-score,[5],0.852
same,z-score,[6],0.368 (inactive)
same,composite z-score,[7],-0.193
same,composite z-score,[8],0.918
same,composite z-score,[9],0.662
same,composite z-score,[10],-0.0828
CCCC[C@@H]1C[C@H]1[C@@H](NC(=O)C(C)(C)C)c1ccc(C(F)(F)F)cc1,composite z-score,[1],0.648
same,z-score,[2],0.213 (inactive)
same,z-score,[3],-2.71 (inactive)
same,z-score,[4],0.329 (inactive)
same,composite z-score,[5],0.918
same,z-score,[6],-1.67 (inactive)
same,composite z-score,[7],0.0823
same,composite z-score,[8],-1.46
same,composite z-score,[9],-0.434
same,composite z-score,[10],-0.236
